Laboratory results published in PubChem BioAssay (NCI).
This is part of a sample that, as a whole, favours compounds with a hit. Of some 83,000 tested, about 20% had one in any assay.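 Cells were grown in 96-well plates and exposed to the test compound at a single concentration for 48 hours; results are reported as percent growth, with values below 10 considered active.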 A number with no mark means an inactive call. Activity calls are given as the source filed them.

Assays:
Test in all cases: NCI-60 one-dose screen, 48 h (100 = growth as untreated, 0 = no growth, -100 = all killed)
Conditions in all cases: 10 µM unless noted
RPMI-8226 leukemia = test system: RPMI-8226 leukemia
OVCAR-8 ovarian = test system: OVCAR-8 ovarian
OVCAR-5 ovarian = test system: OVCAR-5 ovarian
OVCAR-4 ovarian = test system: OVCAR-4 ovarian
SK-OV-3 ovarian = test system: SK-OV-3 ovarian
IGROV1 ovarian = test system: IGROV1 ovarian
OVCAR-3 ovarian = test system: OVCAR-3 ovarian
NCI/ADR-RES ovarian = test system: NCI/ADR-RES ovarian
T-47D breast = test system: T-47D breast
BT-549 breast = test system: BT-549 breast
MDA-MB-435 melanoma = test system: MDA-MB-435 melanoma
SW-620 colon = test system: SW-620 colon
MCF7 breast = test system: MCF7 breast
HCT-116 colon = test system: HCT-116 colon
HCC-2998 colon = test system: HCC-2998 colon
KM12 colon = test system: KM12 colon
HS 578T breast = test system: HS 578T breast

Structure (SMILES)	growth (RPMI-8226 leukemia)	growth (OVCAR-8 ovarian)	growth (OVCAR-5 ovarian)	growth (OVCAR-4 ovarian)	growth (SK-OV-3 ovarian)	growth (IGROV1 ovarian)	growth (OVCAR-3 ovarian)	growth (NCI/ADR-RES ovarian) [%]	growth (T-47D breast)	growth (BT-549 breast)	growth (MDA-MB-435 melanoma)	growth (SW-620 colon)	growth (MCF7 breast)	growth (HCT-116 colon)	growth (HCC-2998 colon)	growth (KM12 colon)	growth (HS 578T breast)
Cc1ccc(C(=O)c2sc3nc4c(cc3c2N)CCCC4)c(C)c1	-12.3% (active)	17.5%	47.2%	39.8%	19.9%	41.4%	12%	13.9	35.4%	55.8%	-44.5% (active)	30.3%	21%	25.3%	39.6%	33.9%	
C/C1=C\CCC2(C)OC2CC2CCC(C)(O)C(CC1)C2(C)C (stereo not drawn)	111%	89.8%	112%	99.7%	112%	93.9%	118%	104	91.7%	49.8%	110%	97.1%	102%	98.6%		108%	83.8%
CCCC1OC(c2ccc(C(C)C)cc2)OCC1CC (stereo not drawn)	104%	96.7%	101%	112%	85.5%	112%	107%	105	85.7%	102%		112%	94.7%	93.9%	103%	107%	99.6%
Cc1cc(-c2ccccc2)c(C)n1Cc1ccc(Cl)cc1	44.1%	47.2%	64.5%	61.6%	62.2%	50.4%	27.3%	14	50.5%		-18.4% (active)	22.7%	23.5%	15%	74.2%	27.6%	50.6%
Cc1ccc2c(c1)C(C)Cc1c(N(C)C)ncnc1N2C (stereo not drawn)	32.4%	51%	83.9%	61.1%	35.1%	59.5%		28.5	34.8%	30.6%	-6.18% (active)	20.6%	16.9%	19%	58.2%	26.2%	6.88% (active)
COC(=O)c1ccc2nc(-c3cc4ccccc4n3C)n(CCCCOc3cc4c(cc3OC)C(=O)N3CCC[C@H]3C=N4)c2c1	-32.9% (active)	16.5%	-1.18% (active)	-24% (active)	30.1%	-68.2% (active)		29.5	4.1% (active)	-53.6% (active)	-88.6% (active)	-23% (active)	2.44% (active)	8.52% (active)	-17.6% (active)	-29.2% (active)	-62.5% (active)
Clc1cccc(Cl)c1Cn1c(-c2cncs2)nc2ccccc21		87%	94%	82.1%	96.3%	82.6%	90.5%	73	64.5%	85.1%	44.5%	94%	92.3%	78.8%	82.6%	80.5%	97%
CC(Br)C(OC(=O)c1ccccc1Cl)c1cc2c(cc1Br)OCO2 (stereo not drawn)		94.8%	89.6%	77.9%	124%	68.9%	89%	85.1	74.9%	109%	75.3%	84.6%	95.2%	66.6%	90.7%	89%	88.2%
COc1cc(Cn2c(-c3nonc3N)nc3ccccc32)ccc1C	19.2%	31.6%	34%		29.9%	47.6%	-34.7% (active)	21.2	37.2%	66.9%	-30.6% (active)	31.2%	20.7%	20.3%	23.5%		22.5%
Cc1cc2c(c(=O)o1)C(c1ccc(OC(=O)N3CCOCC3)cc1)C(C#N)=C(N)O2 (stereo not drawn)		104%	98.9%	109%	101%	107%	109%	105	102%	104%	105%	108%	98%	104%	99.4%	105%	116%
O=P([O-])(O)OP(=O)([O-])O.[NH-][C@H]1CCCC[C@@H]1[NH-].[OH-].[OH-].[Pt+4]	97.8%	101%	95.2%		106%	108%	111%	103	114%	117%	99.3%	105%	96.7%	101%	98.8%	104%	109%
O=C(CCCn1c(=O)c2sc3ccccc3c2n2nnc(-c3ccccc3)c12)NCCc1cnc[nH]1	62.5%	-28.5% (active)	-78.9% (active)	-54.5% (active)	75.3%			36.1	4.62% (active)	32.3%	-49.9% (active)	-11.1% (active)	-47.4% (active)	-86.6% (active)	-42.6% (active)	-7.92% (active)	90.6%
COc1ccc(Cl)cc1NC(N)=S		108%	113%	94.8%	118%		108%	105	96.3%	107%	104%		96.2%	102%	102%	105%	104%
COc1ccc(/C=C(\C#N)c2ccc([N+](=O)[O-])cc2)c2ccccc12	82.8%	15.8%	92.8%	2.84% (active)	5.28% (active)		62.6%	50	46.9%	27.9%	62.6%	74.4%	71.8%	43.4%	80%	75.6%	26.2%
NC(=O)c1ccc2c(c1)OCO2	106%	108%	113%	103%	130%		107%	97	111%	110%	100%	98%	95.6%	101%	100%	103%	98.7%
O=C(C[N+](=O)[O-])c1ccc(Cl)cc1	100%	116%	110%	111%	113%		113%	109	113%	102%	114%	106%	100%	101%	110%	109%	100%
O=C(c1ccccc1)C(Cl)C(Cl)c1ccccc1 (stereo not drawn)	-5.33% (active)	-1.77% (active)	113%	41.2%	138%		2.77% (active)	80.2	-1.59% (active)	96.5%	33.7%	-41.3% (active)	9.18% (active)	7.77% (active)	98.1%	81.3%	83.7%
Cc1ccc(S(=O)(=O)N2CCC(C(=O)Nc3ccc(F)cc3F)CC2)cc1	86.5%	97.8%	98%		92.3%	-38.5% (active)	91.6%	95.4	88.8%	96.9%	95%	103%	93.2%	101%		109%	-32.4% (active)
OC1CC2c3ccccc3C1c1ccccc12 (stereo not drawn)	104%	106%	113%		112%		112%	110	111%	108%		108%	98.8%	103%	108%	107%	104%
CNC(=O)c1cc(Oc2ccc3c(c2)sc2nc(-c4ccc(Cl)cc4)cn23)ccn1		73%	113%	55.2%	66.2%	87.6%	82.7%	84.7	79%	87.8%	97.7%	97.3%	72%	80.9%	90.1%	92.9%	70.5%
